Screening data as filed in PubChem BioAssay.
Shown are actives, neighbours in structure and some others; about 14% of the full set was active somewhere.
HCV inhibitor – qHTS Assay for Inhibitors of Hepatitis C Virus (HCV); Huh7.5.1 HCVcc-Cre infection, luciferase reporter, 44 h; Potency, µM (doses to about 41.8 µM), for the others: at the highest dose activity change, negative = inhibition, actives largely listed as inhibitors; actives 3.4% (n = 340,000); further: potency means the concentration at half of the fitted maximal effect
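Reporter virus HCVcc-Cre (~0.5 moi) infects cells exposed to compound; seeding density 1,000 cells/well with 4 h settling beforehand. Luminescence, 15 sec read, taken 44 h post-infection following a 15 min RT substrate incubation.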
MARV entry inh – qHTS for inhibitors of binding or entry into cells for Marburg Virus; actives 1.8% (n = 300,000); AID 540276, 2011; Potency, µM (titrated, usually from 37.8 µM), for the others: at the highest dose activity change, negative = inhibition, usual class: inhibitors; Marburg virus pseudotyped entry inhibition, cell reporter; calls by dose curve; tested in HEK293 cells; further: potency means the concentration at half of the fitted maximal effect
HCMV antiviral – qHTS Assay for inhibitors of the human cytomegalovirus (HCMV). HFF cells, HCMV-luciferase reporter, 72 h; stronger effect = lower value. activity change, negative = inhibition, % at 57.5 µM. actives 4.5% (n = 410,000). AID 1259415, 2018; in the data active means activity change below about -60%; inconclusive means no clear call, values can overlap the other calls; inactive means above about -39%
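Human foreskin fibroblasts infected with luciferase-reporter HCMV at MOI 1 PFU/cell, compounds at two doses. Luciferase measured 72 h post infection; normalized to buffer-only basal and Salinomycin (10uM) controls.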
LASV entry inh – qHTS for Inhibitors of binding or entry into cells for Lassa Virus. Lassa virus pseudotype entry inhibition, cell reporter. Potency, µM (doses to about 37.9 µM), for the others: at the top dose activity change, negative = inhibition, hits mostly inhibitors. actives 1.2% (n = 300,000); calls by dose curve; tested in HEK293 cells; further: potency means the concentration at half of the fitted maximal effect; nearly all actives have a fitted effect of over 50% in size
Pf growth 96h – Primary qHTS for delayed death inhibitors of the malarial parasite plastid, 96 hour incubation; P. falciparum luciferase reporter growth, 96 h; Potency, µM (highest dose often 28.7 µM), without a hit: at the highest dose activity change, negative = inhibition, usual class: inhibitors; actives 6.9% (n = 320,000); further: potency means the concentration at half of the fitted maximal effect
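Infected RBCs, 2% Hct / 0.05% parasitemia final; luciferase-reporter P. falciparum; cpd 96 h, 37 C, 5% CO2; luciferase detection reagent; luminescence.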
Pf growth 48h – Primary qHTS for delayed death inhibitors of the malarial parasite plastid, 48 hour incubation; P. falciparum luciferase growth in erythrocytes, 48 h; Potency, µM (top dose mostly 28.7 µM), for inactives: at the highest dose activity change, negative = inhibition, hits mostly inhibitors; actives 5.9% (n = 310,000); AID 504832, 2011; further: potency means the concentration at half of the fitted maximal effect
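Luciferase-expressing P. falciparum in infected erythrocytes (2% hematocrit, 0.1% parasitemia final) in RPMI 1640/0.5% Albumax were exposed to compound for 48 hours at 37 C, 5% CO2; growth read as luminescence.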
* marks the source's active call; other numbers are inactive results; u = inconclusive; x = no result shown; + = active, no number; ! = repeats disagree; [ ] = dose if it differs, or a comment. Unless noted, the call rests on the fitted dose curve; in most records, active means well fitted inhibition curve with a large enough effect; inconclusive means small, poorly fitted or top-dose-only effect, or another doubt; inactive means no such curve, though single readings can be large or run the other way. On the % scale 0 is the no-effect control and ±100 the full control effect.

SMILES	HCV inhibitor	MARV entry inh	HCMV antiviral	LASV entry inh	Pf growth 96h	Pf growth 48h
COc1ccccc1/C=C/C=N/N1CCN(c2ccccn2)CC1	-13%	-17%	-64*	-14%	25%	u
CC(C)C[C@H]1CN(CCCC[C@H]2CNC(=O)C(=O)N2CCc2ccc(O)cc2)C(=O)C(=O)N1CCc1ccccc1	x	x	-36	x	x	x
CN1CCN(C(=S)c2cn(Cc3ccccc3F)c3ccccc23)CC1	-17%	x	71	x	u	u
CC1CN(c2nc3ccccn3c(=O)c2C=O)CC(C)O1 (configuration not stated)	-6%	x	29	x	12µM*	20%
COc1cccc(CC2(CO)CCCN(Cc3cn[nH]c3C3CCCCC3)C2)c1 (configuration not stated)	10%	x	33	x	u	u
CC1CCc2cc(F)cc3c(O)c(C(=O)NCc4ccco4)c(=O)n1c23 (configuration not stated)	-22%	11%	-6	-2%	8%	2%
COc1ccc(/C(C)=N/NC(=O)c2nnn(-c3nonc3N)c2-c2cccs2)cc1OC	u	4%[46.1 µM]	+	-9%[46.1 µM]	-14%	-6%
CCn1c(C)nc2cc(C(=O)n3cc(C(=O)c4cc(F)ccc4O)cn3)ccc21	-1%	x	x	x	0.83µM*	28%
COc1ccc(C)cc1NC(=O)CN(c1ccccc1)S(C)(=O)=O	-10%	2%	18	1%	u	2%
CC(=O)Nc1sc2c(c1C(c1ccncc1)N1CCOCC1)CCCC2 (configuration not stated)	-8%	-4%[46.1 µM]	9	-2%	8.3µM*	4.7µM*
O=C(NCc1ccccn1)c1ccc(OC2CCN(Cc3ccc(F)cc3F)CC2)cc1	-30%	u	u	-27%[46.1 µM]	-3%	12µM*
Cc1ccc(C(=O)N2C(=S)C(c3ccc(F)cc3)=NC23CCN(C)CC3)cc1	u	u	-85*	u	u	3%
O=C(CCC1N=C2c3ccccc3N=C(SCc3cccc(F)c3)N2C1=O)NCCc1ccccc1 (configuration not stated)	x	x	-30	u	x	x
Cc1cccc(N2CCN(C(=O)c3cc(S(=O)(=O)N(C)C)ccc3N3CCCC3)CC2)c1C	u	u	u	u	-8%	0%
O=C(Nc1ncc2c(n1)-c1ccccc1CC2)c1ccc(Cl)cc1	9%	5%	-39	-15%	u	2%
C/C(=N\NC(=S)Nc1ccccc1)C1Cc2ccccc2C(=O)O1 (configuration not stated)	2%	8%[46.1 µM]	u	-5%	u	10µM*
COc1ccc(CNC(=O)c2cc3ccccn3n2)cc1OC	x	x	13	-7%[46.1 µM]	x	x
Cc1ccc(C(=O)Nc2ccc(Br)cc2)cc1S(=O)(=O)NCc1ccccc1	x	x	-69*	u	x	x
COc1ccc(-c2cc3c(=O)n(CC(=O)NCc4cccnc4)ncn3n2)cc1	-23%	x	197	x	15µM*	198%
Cc1ccc(C)c(N2CCN(C(=O)COc3cc(=O)n(C)c4ccccc34)CC2)c1	u	-24%	-24	18µM*	-22%	u
CC(C)c1nc2oc3c(NCc4cccnc4)ncnc3c2c2c1CCC2	7.1µM*	-14%	-11	u	0%	-5%
Cc1ccc(Cl)cc1N1CCN(C(=O)c2ccc(NC(=O)c3nsc4ccccc34)cc2)CC1	x	x	-21	2%[46.1 µM]	x	x
CCOC(=O)C1=C[C@@H](CC)N(S(=O)(=O)c2ccc([N+](=O)[O-])cc2)[C@H]1c1ccccc1	x	x	-39	x	x	x
COc1cccc(NC(=O)c2ccccc2)c1	u	x	-2	x	83%	97%
Cc1ccc(S(=O)(=O)N2CCCCC2)cc1C(=O)N(CCc1ccccc1)Cc1ccccc1	u	u	u	u	9.3µM*	13µM*
SMILES	HCV inhibitor	MARV entry inh	HCMV antiviral	LASV entry inh	Pf growth 96h	Pf growth 48h
O=C(c1ccco1)N1CCN(C23CC4CC(CC(C4)C2)C3)CC1	7%	u	39	22%[46.1 µM]	-2%	-20%
CCCCNC(=S)N1CCN(c2ccc(C(C)=O)cc2)CC1	-1%	x	-13	x	u	u
CCOC(=O)c1ccc(/C=C2\c3ccccc3C(=O)N2c2ccccc2)cc1F	-1%	x	34	x	x	x
COc1ccc2nc(C)c3c(c2c1)OC(C(C)(Cl)Br)C3 (configuration not stated)	-4%	-30%[46.1 µM]	u	-19%	-2%	3%
Clc1ccc(/C=C/c2nc3ccccc3[nH]2)cc1	u	8.2µM*	u	u	-54%	-85%
Cc1cc(C)cc(NC(=O)CSc2nnc(COc3ccccc3Cl)o2)c1	x	-18%[46.1 µM]	-13	-3%[46.1 µM]	x	x
COc1ccccc1CN(C)C(=O)c1ccccc1SCC(=O)N1CCCC1	8%	x	0	x	u	-15%
O=C(COC(=O)/C=C/c1ccccc1)NCc1ccco1	x	x	-14	x	x	x
CCCOc1ccc(-c2nnn(CC(=O)c3ccc4c(c3)OCCO4)n2)cc1	u	-4%	-28	-12%	7.4µM*	u
Cc1cc(-n2c(C)cc(C(=O)CSc3ncnc4ccccc34)c2C)no1	2.8µM*	9.2µM*	-78*	u	u	12%
COc1ccc(C(c2c(C)n(C)n(-c3ccccc3)c2=O)c2c(C)n(C)n(-c3ccccc3)c2=O)c(OC)c1OC	21%	-3%	-5	20%	10µM*	u
CCC1CCCCN1C(=O)CSc1nc2c([nH]c3ccccc32)c(=O)n1-c1ccc(OC)cc1 (configuration not stated)	x	x	-13	-13%[46.1 µM]	x	x
OCC1(Cc2ccccc2)CCN(Cc2cnc(-c3ccc(Cl)cc3)nc2)CC1	10µM*	u	-67*	u	32%	u
COc1ccc(CCNC(=O)c2cc(C3CC3)nc3c2cnn3C(C)C)cc1	10µM*	x	-29	x	u	u
COc1ccc(CCNC(=O)CSc2nn(-c3ccccc3)c(=S)s2)cc1OC	u	-8%	-19	u	u	10µM*
COc1ccc(C(CCNCc2ccc(N(C)C)cc2)C(C)C)cc1 (configuration not stated)	u	x	-75*	x	7.4µM*	9.3µM*
COc1ccc(OCC(=O)O/N=C(\N)c2ccc(OC)cc2)cc1	u	u	-26	u	51%	52%
CC(C)C[C@@H](COCc1cccc(C(F)(F)F)c1)N1CCN(C(=O)c2ccc(C(F)(F)F)cc2)CCC1=O	x	x	0	x	x	x
S=C(Nc1ccc(Nc2ccccc2)cc1)NC1CCCCCC1	u	u	-87*	u	-7%	-18%
CCOc1ccc(C)cc1S(=O)(=O)n1cnc2ccccc21	14%	x	u	x	u	9%
COc1ccc(-c2ccc(S(=O)(=O)N3CCOCC3)cc2)cc1	1%	20%	10	-9%	x	8%
